Measurements: the supplement of paper PMC10849652
Targets with a hit are over-represented here; the source holds about 8,800 in all. About 0.5% of all pairs of compound and target were hits.

Experiments:
Test in all cases: log2 fold change, soluble protein after heating vs DMSO (PISA); higher = thermal stabilisation; K562 lysate, 10 uM; active = over 0.2 and 3.5 SD of the protein, either way, in both replicates (recomputed)
vemurafenib = compound: CCCS(=O)(=O)Nc1ccc(F)c(C(=O)c2c[nH]c3ncc(-c4ccc(Cl)cc4)cc23)c1F [vemurafenib]
Outline: (§1)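 To prepare the extract, K562 pellets were dounce-homogenised in PBS pH 7.4 with 1 mM MgCl2, giving crude material at 1 mg/mL protein. This was treated with 10 μM compound for 30 min, then heated in aliquots for 3 min over 48°C-58°C before pooling and addition of NP-40 to 0.5% at 4°C. Centrifugation at 21,000xg for 90 min left soluble protein in the supernatant, which TMTpro 16plex LC-MS/MS quantified with equalised channel sums. Results are log-two fold changes in thermal stability compared with solvent controls, from duplicates.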

[1] = compound: CCCS(=O)(=O)Nc1ccc(F)c(C(=O)c2c[nH]c3ncc(Cl)cc23)c1F
Outline: as §1

barasertib = compound: CCN(CCCOc1ccc2c(Nc3cc(CC(=O)Nc4cccc(F)c4)[nH]n3)ncnc2c1)CCOP(=O)(O)O [barasertib]
Outline: as §1

[2] = compound: CC[C@@H]1C(=O)N(C)c2cnc(Nc3ccc(C(=O)NC4CCN(C)CC4)cc3OC)nc2N1C1CCCC1
Outline: as §1

volasertib = compound: CC[C@@H]1C(=O)N(C)c2cnc(Nc3ccc(C(=O)N[C@H]4CC[C@H](N5CCN(CC6CC6)CC5)CC4)cc3OC)nc2N1C(C)C [volasertib]
Outline: as §1

[3] = compound: CCn1c(C(=O)N(C2CC2)C2CC2)cc2c3c(ncn3C)c(Nc3cc(C)n(C)n3)nc21
Outline: as §1

[4] = compound: CCn1cc(-c2ccnc3[nH]c(-c4cccc(CN(C)C)c4)cc23)c(-c2ccc(NC(=O)N(C)C)cc2)n1
Outline: as §1

[5] = compound: CN1CCC(CNc2ccc3ncc(-c4cccc(OC(F)(F)F)c4)n3n2)CC1
Outline: as §1

saracatinib = compound: CN1CCN(CCOc2cc(OC3CCOCC3)c3c(Nc4c(Cl)ccc5c4OCO5)ncnc3c2)CC1 [saracatinib]
Outline: as §1

sotrastaurin = compound: CN1CCN(c2nc(C3=C(c4c[nH]c5ccccc45)C(=O)NC3=O)c3ccccc3n2)CC1 [sotrastaurin]
Outline: as §1

alvocidib = compound: CN1CC[C@H](c2c(O)cc(O)c3c(=O)cc(-c4ccccc4Cl)oc23)[C@H](O)C1 [alvocidib]
Outline: as §1

Tubastatin A = compound: CN1CCc2c(c3ccccc3n2Cc2ccc(C(=O)NO)cc2)C1 [Tubastatin A]
Outline: as §1

[6] = compound: CNC(=O)C1=CC=CC=C1NC2=NC(=NC=C2Cl)NC3=C(C=C(C=C3)N4CCOCC4)OC
Outline: as §1

defactinib = compound: CNC(=O)c1ccc(Nc2ncc(C(F)(F)F)c(NCc3nccnc3N(C)S(C)(=O)=O)n2)cc1 [defactinib]
Outline: as §1

[7] = compound: CNc1nc(-c2ccc3c(N)n[nH]c3c2)cc(N2C[C@@H](C(=O)NC3CCCCC3)CC[C@H]2C)n1
Outline: as §1

encorafenib = compound: COC(=O)N[C@@H](C)CNc1nccc(-c2cn(C(C)C)nc2-c2cc(Cl)cc(NS(C)(=O)=O)c2F)n1 [encorafenib]
Outline: as §1

[8] = compound: COC(=O)[C@H](CCSC)NC(=O)C1=C(C=C(C=C1)NC[C@H](CS)N)C2=CC=CC=C2
Outline: as §1

alisertib = compound: COc1cc(Nc2ncc3c(n2)-c2ccc(Cl)cc2C(c2c(F)cccc2OC)=NC3)ccc1C(=O)O [alisertib]
Outline: as §1

[9] = compound: COc1cc2nc(-c3cc(F)ccc3O)nc(N[C@@H]3CNC[C@H]3C(C)(C)O)c2cc1OC
Outline: as §1

gefitinib = compound: COc1cc2ncnc(Nc3ccc(F)c(Cl)c3)c2cc1OCCCN1CCOCC1 [gefitinib]
Outline: as §1

Measured: log2 fold change

TTC12 isoform 2 (UniProt Q9H892)
Sequence of UniProt Q9H892 (Q9H892 whole entry, looked up): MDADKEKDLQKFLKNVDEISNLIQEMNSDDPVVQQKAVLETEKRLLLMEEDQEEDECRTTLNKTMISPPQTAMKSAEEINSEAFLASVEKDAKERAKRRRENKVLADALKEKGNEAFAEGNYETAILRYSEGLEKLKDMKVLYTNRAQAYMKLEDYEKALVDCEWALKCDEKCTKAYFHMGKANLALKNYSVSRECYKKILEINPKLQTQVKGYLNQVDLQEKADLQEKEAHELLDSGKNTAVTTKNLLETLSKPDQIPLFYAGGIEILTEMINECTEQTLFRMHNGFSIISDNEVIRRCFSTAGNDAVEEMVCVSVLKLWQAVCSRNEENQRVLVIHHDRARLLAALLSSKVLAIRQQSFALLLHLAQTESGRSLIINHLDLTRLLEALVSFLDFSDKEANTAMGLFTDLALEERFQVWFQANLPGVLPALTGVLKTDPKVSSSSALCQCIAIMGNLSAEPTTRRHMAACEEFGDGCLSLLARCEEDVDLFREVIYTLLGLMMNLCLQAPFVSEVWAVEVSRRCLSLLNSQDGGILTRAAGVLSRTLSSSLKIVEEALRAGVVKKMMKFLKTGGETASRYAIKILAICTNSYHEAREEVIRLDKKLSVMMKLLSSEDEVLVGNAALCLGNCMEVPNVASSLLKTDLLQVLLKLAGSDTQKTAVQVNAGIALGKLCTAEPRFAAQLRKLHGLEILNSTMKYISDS
inactive: vemurafenib 0.025 | [1] 0.061 | barasertib 0.053 | [2] -0.049 | volasertib 0.063 | [3] -0.121 | [4] -0.208 | [5] 0.079 | saracatinib 0.038 | sotrastaurin -0.055 | alvocidib -0.024 | Tubastatin A -0.279 | [6] -0.06 | defactinib -0.05 | [7] -0.041 | encorafenib -0.052 | [8] -0.03 | alisertib -0.145 | [9] -0.043 | gefitinib 0.137

TTL (UniProt Q8NG68)
Sequence of UniProt Q8NG68 (Q8NG68 whole entry, looked up): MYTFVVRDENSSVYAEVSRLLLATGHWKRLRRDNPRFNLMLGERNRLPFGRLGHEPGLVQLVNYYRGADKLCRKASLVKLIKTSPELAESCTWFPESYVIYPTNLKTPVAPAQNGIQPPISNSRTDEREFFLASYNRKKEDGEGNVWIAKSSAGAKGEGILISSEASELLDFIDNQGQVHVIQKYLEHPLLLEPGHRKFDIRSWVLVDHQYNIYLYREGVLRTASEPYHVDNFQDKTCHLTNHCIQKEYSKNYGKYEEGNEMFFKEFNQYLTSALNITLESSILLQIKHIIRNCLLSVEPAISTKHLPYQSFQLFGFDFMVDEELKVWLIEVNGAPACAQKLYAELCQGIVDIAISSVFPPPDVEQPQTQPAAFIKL
inactive: vemurafenib -0.066 | [1] 0.053 | barasertib 0 | [2] -0.231 | volasertib -0.116 | [3] 0.021 | [4] 0.009 | [5] -0.044 | saracatinib -0.068 | sotrastaurin 0.078 | alvocidib 0.112 | Tubastatin A -0.143 | [6] 0.015 | defactinib -0.065 | [7] 0.001 | encorafenib 0.079 | [8] 0.144 | alisertib -0.027 | [9] 0.019 | gefitinib 0.112

TUBB4B (UniProt P68371)
inactive: vemurafenib 0.006 | [1] 0.004 | barasertib -0.092 | [2] -0.032 | volasertib -0.034 | [3] 0.005 | [4] -0.134 | [5] -0.011 | saracatinib 0.03 | sotrastaurin -0.021 | alvocidib 0.032 | Tubastatin A -0.017 | [6] 0.024 | defactinib 0.018 | [7] -0.039 | encorafenib -0.03 | [8] 0.067 | alisertib 0.019 | [9] -0.013 | gefitinib -0.028

TRIM65 (UniProt Q6PJ69)
inactive: vemurafenib 0.025 | [1] 0.085 | barasertib 0.013 | [2] 0.026 | volasertib -0.076 | [3] 0 | [4] -0.056 | [5] 0.008 | saracatinib -0.022 | sotrastaurin 0.022 | alvocidib -0.11 | Tubastatin A 0.025 | [6] -0.044 | defactinib 0.024 | [7] -0.014 | encorafenib -0.002 | [8] 0.089 | alisertib -0.02 | [9] 0.023 | gefitinib 0.003

TOPBP1 (UniProt Q92547)
Sequence of UniProt Q92547 (Q92547 whole entry, looked up): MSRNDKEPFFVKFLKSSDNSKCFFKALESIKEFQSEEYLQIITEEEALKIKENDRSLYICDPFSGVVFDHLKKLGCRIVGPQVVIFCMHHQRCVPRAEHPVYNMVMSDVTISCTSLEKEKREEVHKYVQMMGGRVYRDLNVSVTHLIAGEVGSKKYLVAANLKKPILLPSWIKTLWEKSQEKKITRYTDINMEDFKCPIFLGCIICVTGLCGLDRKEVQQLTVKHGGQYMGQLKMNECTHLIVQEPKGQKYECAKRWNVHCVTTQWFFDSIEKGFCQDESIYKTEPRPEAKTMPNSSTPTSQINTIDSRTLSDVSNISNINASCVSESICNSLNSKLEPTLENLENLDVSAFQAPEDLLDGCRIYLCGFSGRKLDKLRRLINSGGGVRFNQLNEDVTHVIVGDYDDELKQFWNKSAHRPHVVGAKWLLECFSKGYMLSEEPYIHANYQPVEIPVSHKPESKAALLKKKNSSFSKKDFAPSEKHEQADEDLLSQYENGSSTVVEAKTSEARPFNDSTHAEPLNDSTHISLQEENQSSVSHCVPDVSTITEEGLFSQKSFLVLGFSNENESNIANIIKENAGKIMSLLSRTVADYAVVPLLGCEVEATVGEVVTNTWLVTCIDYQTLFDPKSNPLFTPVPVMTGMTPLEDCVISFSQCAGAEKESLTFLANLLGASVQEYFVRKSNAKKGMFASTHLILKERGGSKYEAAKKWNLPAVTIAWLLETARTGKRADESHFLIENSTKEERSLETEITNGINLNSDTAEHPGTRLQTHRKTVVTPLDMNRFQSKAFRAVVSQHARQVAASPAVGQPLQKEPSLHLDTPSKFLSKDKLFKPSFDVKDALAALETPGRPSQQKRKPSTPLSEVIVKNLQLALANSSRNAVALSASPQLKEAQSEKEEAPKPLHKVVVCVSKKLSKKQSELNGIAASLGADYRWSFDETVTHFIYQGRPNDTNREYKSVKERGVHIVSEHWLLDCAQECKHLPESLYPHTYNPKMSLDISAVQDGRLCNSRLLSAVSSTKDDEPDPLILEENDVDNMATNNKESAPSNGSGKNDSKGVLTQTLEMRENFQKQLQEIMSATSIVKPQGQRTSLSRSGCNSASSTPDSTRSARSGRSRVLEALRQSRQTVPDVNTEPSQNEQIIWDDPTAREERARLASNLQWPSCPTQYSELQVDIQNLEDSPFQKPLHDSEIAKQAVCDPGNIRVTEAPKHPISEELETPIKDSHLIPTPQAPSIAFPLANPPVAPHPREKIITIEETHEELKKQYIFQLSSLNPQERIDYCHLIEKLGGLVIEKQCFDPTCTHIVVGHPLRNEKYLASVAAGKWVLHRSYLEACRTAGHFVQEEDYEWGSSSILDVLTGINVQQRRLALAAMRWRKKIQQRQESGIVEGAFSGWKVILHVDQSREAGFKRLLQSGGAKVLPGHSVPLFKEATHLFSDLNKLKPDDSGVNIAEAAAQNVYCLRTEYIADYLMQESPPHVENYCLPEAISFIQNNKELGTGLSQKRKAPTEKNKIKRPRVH
active: [4] 0.305
inactive: vemurafenib 0.024 | [1] -0.08 | barasertib 0.018 | [2] 0.012 | volasertib -0.079 | [3] -0.029 | [5] -0.071 | saracatinib -0.003 | sotrastaurin 0.02 | alvocidib 0.024 | Tubastatin A -0.067 | [6] 0.033 | defactinib 0.047 | [7] 0.01 | encorafenib -0.024 | [8] 0.108 | alisertib -0.039 | [9] 0.034 | gefitinib 0.008

TUBA1C (UniProt Q9BQE3)
Sequence of UniProt Q9BQE3 (Q9BQE3 whole entry, looked up): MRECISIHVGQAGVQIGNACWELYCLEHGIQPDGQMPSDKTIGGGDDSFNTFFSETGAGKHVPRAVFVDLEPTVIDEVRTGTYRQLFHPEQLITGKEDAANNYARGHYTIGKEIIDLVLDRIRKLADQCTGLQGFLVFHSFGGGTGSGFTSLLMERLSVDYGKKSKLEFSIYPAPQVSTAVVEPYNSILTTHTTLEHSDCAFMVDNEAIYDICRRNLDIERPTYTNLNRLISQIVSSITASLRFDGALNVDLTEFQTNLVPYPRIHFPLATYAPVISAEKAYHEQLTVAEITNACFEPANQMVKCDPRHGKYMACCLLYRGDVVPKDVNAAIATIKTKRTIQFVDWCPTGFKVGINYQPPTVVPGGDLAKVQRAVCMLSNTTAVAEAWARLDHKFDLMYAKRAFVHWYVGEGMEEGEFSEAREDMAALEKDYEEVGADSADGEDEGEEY
inactive: vemurafenib 0.036 | [1] 0.026 | barasertib 0.013 | [2] 0.009 | volasertib -0.059 | [3] -0.029 | [4] -0.082 | [5] 0.022 | saracatinib 0.054 | sotrastaurin 0.044 | alvocidib 0 | Tubastatin A -0.001 | [6] 0.011 | defactinib 0.009 | [7] 0.06 | encorafenib -0.002 | [8] 0.023 | alisertib -0.012 | [9] 0.001 | gefitinib -0.042

TRMT2A (UniProt Q8IZ69)
Sequence of UniProt Q8IZ69 (Q8IZ69 whole entry, looked up): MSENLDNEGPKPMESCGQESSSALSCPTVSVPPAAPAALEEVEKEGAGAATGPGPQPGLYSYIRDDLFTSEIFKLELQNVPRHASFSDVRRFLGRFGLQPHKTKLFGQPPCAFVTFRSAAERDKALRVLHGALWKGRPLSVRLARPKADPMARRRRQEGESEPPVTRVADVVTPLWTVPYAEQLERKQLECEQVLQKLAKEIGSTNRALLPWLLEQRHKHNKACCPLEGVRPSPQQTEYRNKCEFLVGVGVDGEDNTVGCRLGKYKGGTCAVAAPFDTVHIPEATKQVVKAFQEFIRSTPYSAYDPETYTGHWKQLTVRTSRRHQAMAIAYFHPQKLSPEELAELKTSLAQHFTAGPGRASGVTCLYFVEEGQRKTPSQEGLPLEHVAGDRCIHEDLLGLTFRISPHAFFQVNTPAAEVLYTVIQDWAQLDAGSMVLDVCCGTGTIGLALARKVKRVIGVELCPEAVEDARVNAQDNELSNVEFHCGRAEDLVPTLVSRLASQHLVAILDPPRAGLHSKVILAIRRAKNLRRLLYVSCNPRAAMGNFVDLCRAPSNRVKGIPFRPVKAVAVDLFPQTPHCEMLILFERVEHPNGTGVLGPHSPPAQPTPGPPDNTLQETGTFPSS
inactive: vemurafenib -0.028 | [1] 0.004 | barasertib 0.016 | [2] -0.019 | volasertib -0.045 | [3] 0.005 | [4] -0.016 | [5] 0.009 | saracatinib -0.007 | sotrastaurin 0.002 | alvocidib -0.014 | Tubastatin A -0.144 | [6] 0.019 | defactinib 0.041 | [7] -0.018 | encorafenib 0.019 | [8] 0.098 | alisertib 0.043 | [9] 0.007 | gefitinib 0.007

TRIM33 (UniProt H0Y612)
inactive: vemurafenib 0.012 | [1] 0.007 | barasertib 0.087 | [2] 0.018 | volasertib 0.012 | [3] 0.093 | [4] -0.017 | [5] 0.051 | saracatinib -0.078 | sotrastaurin 0.006 | alvocidib -0.081 | Tubastatin A -0.034 | [6] 0.119 | defactinib -0.007 | [7] 0.075 | encorafenib 0.014 | [8] 0.122 | alisertib -0.006 | [9] 0.09 | gefitinib -0.102

TPM3 isoform 2 (UniProt P06753)
Sequence of UniProt P06753 (P06753 whole entry, looked up): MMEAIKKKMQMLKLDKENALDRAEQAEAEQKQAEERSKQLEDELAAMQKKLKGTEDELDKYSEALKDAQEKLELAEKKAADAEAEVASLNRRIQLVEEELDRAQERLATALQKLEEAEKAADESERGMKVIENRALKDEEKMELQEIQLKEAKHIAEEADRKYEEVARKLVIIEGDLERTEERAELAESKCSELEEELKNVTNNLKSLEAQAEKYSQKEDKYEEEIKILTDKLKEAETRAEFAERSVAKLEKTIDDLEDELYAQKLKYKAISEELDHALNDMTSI
inactive: vemurafenib -0.052 | [1] -0.024 | barasertib -0.016 | [2] -0.07 | volasertib 0.007 | [3] 0.026 | [4] 0.196 | [5] -0.179 | saracatinib -0.009 | sotrastaurin 0.025 | alvocidib 0.03 | Tubastatin A 0.033 | [6] -0.012 | defactinib 0 | [7] -0.144 | encorafenib 0 | [8] -0.071 | alisertib 0 | [9] -0.024 | gefitinib 0.059

UBR3 isoform 4 (UniProt Q6ZT12)
inactive: vemurafenib 0.035 | [1] -0.001 | barasertib 0.026 | [2] -0.033 | volasertib -0.091 | [3] -0.011 | [4] -0.015 | [5] -0.044 | saracatinib 0.044 | sotrastaurin 0.009 | alvocidib 0.012 | Tubastatin A -0.155 | [6] 0.074 | defactinib -0.062 | [7] -0.03 | encorafenib -0.006 | [8] 0.054 | alisertib -0.005 | [9] 0.005 | gefitinib 0.018

TRAPPC12 (UniProt Q8WVT3)
Sequence of UniProt Q8WVT3 (Q8WVT3 whole entry, looked up): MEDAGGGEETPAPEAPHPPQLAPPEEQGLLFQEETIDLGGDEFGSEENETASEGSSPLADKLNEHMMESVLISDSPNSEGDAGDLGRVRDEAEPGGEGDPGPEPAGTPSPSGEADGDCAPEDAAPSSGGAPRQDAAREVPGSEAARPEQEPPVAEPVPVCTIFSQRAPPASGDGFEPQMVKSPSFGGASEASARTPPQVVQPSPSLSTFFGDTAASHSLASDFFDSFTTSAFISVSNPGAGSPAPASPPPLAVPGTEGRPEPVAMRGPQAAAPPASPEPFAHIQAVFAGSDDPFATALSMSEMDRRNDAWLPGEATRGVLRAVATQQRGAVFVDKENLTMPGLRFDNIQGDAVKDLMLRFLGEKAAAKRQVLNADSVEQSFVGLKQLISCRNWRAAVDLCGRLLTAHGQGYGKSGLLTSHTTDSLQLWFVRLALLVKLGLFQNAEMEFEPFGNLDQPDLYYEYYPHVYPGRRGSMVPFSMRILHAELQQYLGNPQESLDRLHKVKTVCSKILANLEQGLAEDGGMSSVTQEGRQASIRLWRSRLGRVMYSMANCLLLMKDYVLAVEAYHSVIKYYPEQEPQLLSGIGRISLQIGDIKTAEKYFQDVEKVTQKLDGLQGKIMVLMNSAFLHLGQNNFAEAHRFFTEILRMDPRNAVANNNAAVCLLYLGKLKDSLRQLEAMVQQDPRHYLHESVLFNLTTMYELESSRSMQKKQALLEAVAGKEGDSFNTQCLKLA
inactive: vemurafenib 0.039 | [1] -0.001 | barasertib -0.007 | [2] 0.047 | volasertib -0.083 | [3] -0.03 | [4] -0.027 | [5] -0.009 | saracatinib 0.028 | sotrastaurin -0.003 | alvocidib -0.009 | Tubastatin A -0.079 | [6] 0.063 | defactinib 0.002 | [7] -0.039 | encorafenib 0.065 | [8] 0.057 | alisertib 0.034 | [9] 0.01 | gefitinib 0.022

UBE2L6 (UniProt O14933)
active: [8] -0.36
inactive: vemurafenib 0.031 | [1] -0.035 | barasertib 0.229 | [2] 0.041 | volasertib 0.008 | [3] 0.022 | [4] 0.037 | [5] -0.115 | saracatinib -0.034 | sotrastaurin -0.03 | alvocidib 0.034 | Tubastatin A -0.051 | [6] 0.082 | defactinib 0.065 | [7] -0.005 | encorafenib 0.06 | alisertib 0.004 | [9] -0.026 | gefitinib 0.092

TIMELESS (UniProt Q9UNS1)
inactive: vemurafenib 0.035 | [1] 0.031 | barasertib 0.039 | [2] -0.058 | volasertib 0.043 | [3] 0.013 | [4] -0.094 | [5] -0.07 | saracatinib 0.035 | sotrastaurin 0 | alvocidib -0.017 | Tubastatin A -0.149 | [6] 0.031 | defactinib 0 | [7] -0.039 | encorafenib 0.039 | [8] 0.105 | alisertib -0.011 | [9] 0.049 | gefitinib 0.017

UBR5 (UniProt O95071)
inactive: vemurafenib 0.004 | [1] 0.035 | barasertib 0.045 | [2] 0.006 | volasertib -0.031 | [3] 0.01 | [4] -0.029 | [5] 0.003 | saracatinib 0.019 | sotrastaurin -0.005 | alvocidib -0.011 | Tubastatin A -0.084 | [6] 0.002 | defactinib 0.016 | [7] 0 | encorafenib 0.025 | [8] -0.044 | alisertib -0.028 | [9] -0.005 | gefitinib 0.014

TGFBRAP1 (UniProt Q8WUH2)
inactive: vemurafenib -0.031 | [1] 0.02 | barasertib 0.031 | [2] -0.069 | volasertib -0.062 | [3] 0.049 | [4] 0 | [5] -0.075 | saracatinib 0.005 | sotrastaurin -0.001 | alvocidib -0.026 | Tubastatin A -0.153 | [6] 0 | defactinib 0.005 | [7] -0.012 | encorafenib -0.015 | [8] -0.174 | alisertib 0.011 | [9] -0.025 | gefitinib -0.025

TMEM164 (UniProt Q5U3C3)
Sequence of UniProt Q5U3C3 (Q5U3C3 whole entry, looked up): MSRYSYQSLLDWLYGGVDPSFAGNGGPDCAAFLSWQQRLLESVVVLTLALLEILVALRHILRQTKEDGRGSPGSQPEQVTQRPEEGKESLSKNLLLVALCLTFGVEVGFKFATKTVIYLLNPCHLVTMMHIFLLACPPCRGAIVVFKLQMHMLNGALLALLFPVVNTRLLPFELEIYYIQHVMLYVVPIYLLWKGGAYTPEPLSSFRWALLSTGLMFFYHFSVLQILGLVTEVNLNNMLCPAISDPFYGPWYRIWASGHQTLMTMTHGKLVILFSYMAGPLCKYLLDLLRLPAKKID
active: [4] -0.827
inactive: vemurafenib 0.179 | [1] 0.108 | barasertib 0.039 | [2] 0.176 | volasertib 0.08 | [3] -0.186 | [5] 0.262 | saracatinib 0.062 | sotrastaurin -0.084 | alvocidib -0.393 | Tubastatin A 0.05 | [6] -0.039 | defactinib 0.007 | [7] 0.333 | encorafenib -0.107 | [8] 0.185 | alisertib -0.075 | [9] 0.021 | gefitinib -0.063
